In ChEMBL document CHEMBL2218924, “A broad activity screen in support of a chemogenomic map for kinase signalling research and drug discovery” (Biochem J, 2013):

Experiments:
[1] = target: Mitogen-activated protein kinase 10 (Homo sapiens) (UniProt P53779); settings: at 10 µM
[2] = target: Vascular endothelial growth factor receptor 2 (Homo sapiens) (UniProt P35968); settings: at 1 µM
[3] = target: Vascular endothelial growth factor receptor 2 (Homo sapiens) (UniProt P35968); settings: at 10 µM
[4] = target: LIM domain kinase 1 (Homo sapiens) (UniProt P53667); settings: at 1 µM
Sequence of LIM domain kinase 1 (Homo sapiens) (P53667 whole entry, looked up, the tested form may be a part): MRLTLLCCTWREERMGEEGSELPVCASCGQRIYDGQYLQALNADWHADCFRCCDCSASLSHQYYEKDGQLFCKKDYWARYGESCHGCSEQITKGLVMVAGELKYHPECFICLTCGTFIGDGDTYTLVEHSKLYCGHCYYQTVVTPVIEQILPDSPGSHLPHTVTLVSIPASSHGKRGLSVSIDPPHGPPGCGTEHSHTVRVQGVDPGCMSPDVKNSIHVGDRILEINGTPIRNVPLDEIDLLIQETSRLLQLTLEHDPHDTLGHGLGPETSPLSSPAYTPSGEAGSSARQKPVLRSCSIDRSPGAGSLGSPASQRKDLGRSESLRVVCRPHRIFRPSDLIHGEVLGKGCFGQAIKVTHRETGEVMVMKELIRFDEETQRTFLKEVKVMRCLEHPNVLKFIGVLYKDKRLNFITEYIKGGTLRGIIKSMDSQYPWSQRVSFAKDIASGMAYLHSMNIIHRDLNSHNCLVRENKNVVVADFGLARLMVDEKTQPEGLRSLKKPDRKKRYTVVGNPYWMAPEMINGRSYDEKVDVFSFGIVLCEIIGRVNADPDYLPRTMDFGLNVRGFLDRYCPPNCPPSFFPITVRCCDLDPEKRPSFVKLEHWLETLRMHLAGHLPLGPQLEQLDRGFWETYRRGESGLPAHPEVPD

[5] = target: LIM domain kinase 1 (Homo sapiens) (UniProt P53667); settings: at 10 µM
[6] = target: T1, Serine/threonine-protein kinase STK11 (Homo sapiens) (UniProt Q15831); settings: at 1 µM
T1 sequence (whole entry): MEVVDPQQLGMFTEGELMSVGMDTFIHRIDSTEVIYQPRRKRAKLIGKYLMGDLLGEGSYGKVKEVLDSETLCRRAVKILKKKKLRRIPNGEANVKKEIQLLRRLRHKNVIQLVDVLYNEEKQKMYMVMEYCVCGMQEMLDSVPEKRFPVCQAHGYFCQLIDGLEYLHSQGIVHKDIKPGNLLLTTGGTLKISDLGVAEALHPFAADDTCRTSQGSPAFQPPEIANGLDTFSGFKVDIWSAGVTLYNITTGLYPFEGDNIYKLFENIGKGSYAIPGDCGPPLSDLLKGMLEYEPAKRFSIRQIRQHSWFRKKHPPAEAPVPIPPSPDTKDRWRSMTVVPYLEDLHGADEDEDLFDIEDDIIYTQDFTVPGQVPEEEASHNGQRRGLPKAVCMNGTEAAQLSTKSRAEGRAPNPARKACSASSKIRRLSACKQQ

[7] = target: T1, Serine/threonine-protein kinase STK11 (Homo sapiens); settings: at 10 µM
[8] = target: Tyrosine-protein kinase Lck (Homo sapiens) (UniProt P06239); settings: at 1 µM
Sequence of Tyrosine-protein kinase Lck (Homo sapiens) (P06239 2-509 limits assumed): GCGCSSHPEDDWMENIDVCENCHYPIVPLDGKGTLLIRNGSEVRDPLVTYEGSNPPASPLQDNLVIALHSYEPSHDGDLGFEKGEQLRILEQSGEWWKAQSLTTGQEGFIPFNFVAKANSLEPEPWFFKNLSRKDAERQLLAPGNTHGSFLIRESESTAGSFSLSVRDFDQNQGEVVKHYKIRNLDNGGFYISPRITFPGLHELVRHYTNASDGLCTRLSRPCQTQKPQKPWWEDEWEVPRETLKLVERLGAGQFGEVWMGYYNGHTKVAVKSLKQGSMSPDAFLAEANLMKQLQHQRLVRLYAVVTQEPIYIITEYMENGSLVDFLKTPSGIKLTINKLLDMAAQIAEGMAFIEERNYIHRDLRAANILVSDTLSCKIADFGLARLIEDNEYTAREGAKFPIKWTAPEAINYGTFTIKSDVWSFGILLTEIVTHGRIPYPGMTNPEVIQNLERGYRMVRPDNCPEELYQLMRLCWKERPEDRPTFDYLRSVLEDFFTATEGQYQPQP

[9] = target: Tyrosine-protein kinase Lck (Homo sapiens) (UniProt P06239); settings: at 10 µM
[10] = target: Tyrosine-protein kinase Lck (Homo sapiens) (UniProt P06239); settings: at 1 µM; remark: listed apart in the source
[11] = target: Tyrosine-protein kinase Lck (Homo sapiens) (UniProt P06239); settings: at 10 µM; remark: listed apart in the source
[12] = target: Tyrosine-protein kinase Lyn (Homo sapiens) (UniProt P07948); settings: at 1 µM
Sequence of Tyrosine-protein kinase Lyn (Homo sapiens) (P07948 2-512 limits assumed): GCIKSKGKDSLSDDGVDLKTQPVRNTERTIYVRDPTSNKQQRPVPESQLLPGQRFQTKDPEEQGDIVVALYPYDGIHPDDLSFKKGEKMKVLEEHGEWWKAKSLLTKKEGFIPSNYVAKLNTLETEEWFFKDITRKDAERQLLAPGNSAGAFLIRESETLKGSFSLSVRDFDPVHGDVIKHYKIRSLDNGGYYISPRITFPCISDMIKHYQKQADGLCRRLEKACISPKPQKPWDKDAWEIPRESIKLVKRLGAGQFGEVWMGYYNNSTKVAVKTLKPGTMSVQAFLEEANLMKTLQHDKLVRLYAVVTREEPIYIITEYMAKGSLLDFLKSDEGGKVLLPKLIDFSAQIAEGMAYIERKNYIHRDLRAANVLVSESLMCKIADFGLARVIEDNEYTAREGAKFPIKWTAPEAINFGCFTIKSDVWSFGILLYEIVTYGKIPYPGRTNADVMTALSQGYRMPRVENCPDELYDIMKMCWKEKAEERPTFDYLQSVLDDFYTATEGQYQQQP

[13] = target: Tyrosine-protein kinase Lyn (Homo sapiens) (UniProt P07948); settings: at 10 µM
[14] = target: Mitogen-activated protein kinase 3 (Homo sapiens) (UniProt P27361); settings: at 1 µM
Sequence of Mitogen-activated protein kinase 3 (Homo sapiens) (P27361 whole entry): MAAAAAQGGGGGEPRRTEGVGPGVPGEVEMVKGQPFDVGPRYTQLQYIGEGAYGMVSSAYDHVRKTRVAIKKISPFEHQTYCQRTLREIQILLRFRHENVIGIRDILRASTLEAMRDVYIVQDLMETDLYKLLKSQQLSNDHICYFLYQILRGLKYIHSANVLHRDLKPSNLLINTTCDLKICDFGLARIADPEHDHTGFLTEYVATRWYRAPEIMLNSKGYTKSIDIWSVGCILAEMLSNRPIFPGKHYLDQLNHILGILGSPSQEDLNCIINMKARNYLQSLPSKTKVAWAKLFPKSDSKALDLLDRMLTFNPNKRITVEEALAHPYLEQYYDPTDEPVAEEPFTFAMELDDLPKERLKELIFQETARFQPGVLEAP

[15] = target: Mitogen-activated protein kinase 3 (Homo sapiens) (UniProt P27361); settings: at 10 µM
[16] = target: Mitogen-activated protein kinase 1 (Homo sapiens) (UniProt P28482); settings: at 1 µM
Sequence of Mitogen-activated protein kinase 1 (Homo sapiens) (P28482 whole entry): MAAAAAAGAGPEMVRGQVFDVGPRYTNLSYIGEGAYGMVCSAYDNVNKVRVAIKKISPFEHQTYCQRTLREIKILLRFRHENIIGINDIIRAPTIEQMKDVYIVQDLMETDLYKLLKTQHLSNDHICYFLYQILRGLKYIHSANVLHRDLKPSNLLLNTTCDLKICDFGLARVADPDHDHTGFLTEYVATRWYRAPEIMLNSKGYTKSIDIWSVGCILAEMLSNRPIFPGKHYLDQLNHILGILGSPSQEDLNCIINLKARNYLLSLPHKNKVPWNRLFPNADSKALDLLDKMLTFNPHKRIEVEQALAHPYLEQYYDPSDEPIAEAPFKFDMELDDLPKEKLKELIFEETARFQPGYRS

[17] = target: Mitogen-activated protein kinase 1 (Homo sapiens) (UniProt P28482); settings: at 10 µM
[18] = target: MAP kinase-activated protein kinase 2 (Homo sapiens) (UniProt P49137); settings: at 1 µM
Sequence of MAP kinase-activated protein kinase 2 (Homo sapiens) (P49137 whole entry, looked up): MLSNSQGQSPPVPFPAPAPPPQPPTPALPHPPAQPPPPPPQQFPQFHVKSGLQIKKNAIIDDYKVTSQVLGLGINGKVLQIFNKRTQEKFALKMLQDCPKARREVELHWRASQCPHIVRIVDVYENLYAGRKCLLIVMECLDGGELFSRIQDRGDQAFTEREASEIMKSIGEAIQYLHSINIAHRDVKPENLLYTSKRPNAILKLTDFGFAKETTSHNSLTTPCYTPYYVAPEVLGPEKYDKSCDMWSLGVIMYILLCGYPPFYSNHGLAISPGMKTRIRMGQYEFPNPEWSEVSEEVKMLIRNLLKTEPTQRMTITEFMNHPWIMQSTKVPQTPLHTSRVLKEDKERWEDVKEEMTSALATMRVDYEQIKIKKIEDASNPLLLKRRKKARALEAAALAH

[19] = target: Serine/threonine-protein kinase 10 (Homo sapiens) (UniProt O94804); settings: at 1 µM
Sequence of Serine/threonine-protein kinase 10 (Homo sapiens) (O94804 whole entry, looked up): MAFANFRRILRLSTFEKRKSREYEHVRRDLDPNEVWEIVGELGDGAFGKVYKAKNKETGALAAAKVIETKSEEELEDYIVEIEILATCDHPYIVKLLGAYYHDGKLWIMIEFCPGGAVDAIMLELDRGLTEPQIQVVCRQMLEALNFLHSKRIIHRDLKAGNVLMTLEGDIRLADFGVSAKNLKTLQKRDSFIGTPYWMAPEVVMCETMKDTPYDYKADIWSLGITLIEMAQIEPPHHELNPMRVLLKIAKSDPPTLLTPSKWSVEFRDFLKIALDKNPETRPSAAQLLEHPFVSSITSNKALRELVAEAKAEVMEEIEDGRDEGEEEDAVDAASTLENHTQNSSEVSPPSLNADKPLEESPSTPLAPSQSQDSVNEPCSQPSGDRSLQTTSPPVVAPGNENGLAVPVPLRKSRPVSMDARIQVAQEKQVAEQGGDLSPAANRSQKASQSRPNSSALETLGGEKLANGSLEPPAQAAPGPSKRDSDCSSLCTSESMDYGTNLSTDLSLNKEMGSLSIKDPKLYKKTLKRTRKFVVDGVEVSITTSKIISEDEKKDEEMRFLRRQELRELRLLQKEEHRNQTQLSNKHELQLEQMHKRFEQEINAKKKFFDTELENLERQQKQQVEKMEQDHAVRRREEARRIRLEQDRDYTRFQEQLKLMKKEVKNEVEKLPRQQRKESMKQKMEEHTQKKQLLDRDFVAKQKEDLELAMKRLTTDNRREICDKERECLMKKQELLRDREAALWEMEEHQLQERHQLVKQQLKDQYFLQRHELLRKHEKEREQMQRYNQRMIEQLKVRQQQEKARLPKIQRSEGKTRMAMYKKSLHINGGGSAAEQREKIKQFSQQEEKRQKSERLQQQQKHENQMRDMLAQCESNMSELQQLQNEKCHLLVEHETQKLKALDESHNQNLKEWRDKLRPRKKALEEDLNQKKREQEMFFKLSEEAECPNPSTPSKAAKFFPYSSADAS

[20] = target: Serine/threonine-protein kinase 10 (Homo sapiens) (UniProt O94804); settings: at 10 µM

Sequence of Mitogen-activated protein kinase 10 (Homo sapiens) (P53779 whole entry): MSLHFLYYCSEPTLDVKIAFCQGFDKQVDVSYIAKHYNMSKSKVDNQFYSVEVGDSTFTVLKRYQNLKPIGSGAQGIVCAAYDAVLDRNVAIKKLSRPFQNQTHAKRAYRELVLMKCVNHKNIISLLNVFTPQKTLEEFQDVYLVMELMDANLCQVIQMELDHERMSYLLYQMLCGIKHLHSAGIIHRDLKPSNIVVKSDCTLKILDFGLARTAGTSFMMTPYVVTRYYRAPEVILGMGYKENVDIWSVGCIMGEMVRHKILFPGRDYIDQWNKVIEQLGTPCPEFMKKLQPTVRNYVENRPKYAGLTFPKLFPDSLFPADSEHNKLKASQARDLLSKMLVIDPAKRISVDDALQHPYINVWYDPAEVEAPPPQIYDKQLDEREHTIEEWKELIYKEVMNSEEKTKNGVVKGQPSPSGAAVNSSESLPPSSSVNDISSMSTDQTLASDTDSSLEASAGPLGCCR

SMILES	residual activity [1]	residual activity [2]	residual activity [3]	residual activity [4]	residual activity [5]	residual activity [6]	residual activity [7]	residual activity [8]	residual activity [9]	residual activity [10]	residual activity [11]	residual activity [12]	residual activity [13]	residual activity [14]	residual activity [15]	residual activity [16]	residual activity [17]	residual activity [18]	residual activity [19]	residual activity [20]
COc1cc2ncnc(Nc3ccc(Oc4ccccc4)cc3)c2cc1OC	148%	49%	7%	78%	34%	102%	93%	0%	-1%	-2%	0%	1%	1%	83%	113%	96%	94%	95%		
N#CC(C#N)=C(N)/C(C#N)=C/c1ccc(O)cc1	88%		92%									93%	70%			118%		94%	98%	96%
Cc1cncc2cccc(S(=O)(=O)N3CCCN(C(=O)CN)C[C@H]3C)c12	124%	99%	74%	92%	51%	91%	69%	97%	68%	84%	78%	82%	46%	79%	86%			88%	54%	21%
COc1cc2ncnc(Nc3ccc(O)c(Br)c3)c2cc1OC	13%	30%	4%	78%	49%	106%	97%	27%	7%	21%	10%	7%	-2%	68%	45%	98%	75%	106%	17%	8%
COc1ccc(CNc2nc(N(CCO)CCO)nc3c2ncn3C(C)C)cc1	70%	79%	74%	90%	88%	126%	73%	62%	77%	104%	79%	74%	78%	91%	87%	123%	87%	96%	101%	88%
CCN(CC)C(=O)c1ccc(Nc2nc(OCC3CCCCC3)c3nc[nH]c3n2)cc1	-4%	33%	3%	39%	10%			10%	3%	20%	7%	20%	1%		29%	99%	42%	81%	45%	13%
O=C1Nc2ccccc2/C1=C1/Nc2ccccc2/C1=N\OCCC(O)CO (configuration not stated)	20%	3%	1%	42%	33%	30%	3%	4%	5%	5%	8%	4%	-1%			108%		78%	62%	70%
Cc1cc(Nc2nc(-c3ccccc3)nc3ccccc23)n[nH]1	12%	5%	1%	51%	18%		71%	23%	6%	36%	13%	9%	4%			106%			50%	10%
Oc1c2ccccc2c2c3c(cccc13)N=N2	-6%	17%	3%	64%	30%	75%	41%	70%	69%	89%	43%	70%	30%	59%	72%	88%	55%	79%	87%	62%
CC[n+]1c(/C=C/N(C)c2ccccc2)n(-c2ccccc2)c2ccc(-c3nc4ccccc4s3)cc21	93%	109%	87%	124%	96%	98%	104%	133%	322%	92%	65%	73%	73%	111%	96%	105%	100%	95%	107%	92%
COc1cc2ncc(-c3ccccc3)nc2cc1OC	79%								75%	86%	80%	67%	58%	89%	81%				90%	88%
Oc1n[nH]c2nnc(-c3c(-c4ccccc4)nn4ccccc34)cc12	43%	93%	89%	77%	87%	91%	96%	88%	82%	90%	71%	71%	68%	92%	93%	101%	105%	82%	100%	79%
c1ccc2c(-c3ccncc3)c[nH]c2c1		100%	78%	98%	64%	100%	90%	102%	79%	94%	101%	105%	91%	77%	87%	101%	99%	90%	86%	54%
Cc1cccc(-c2[nH]c(C(C)(C)C)nc2-c2ccc3c(c2)OCO3)n1	85%	101%	79%		95%	102%	101%	146%	86%	95%	92%	91%	76%	90%	94%	105%		92%	87%	106%
CC#CC(=O)Nc1cc2c(Nc3ccc(F)c(Cl)c3)ncnc2cn1	61%	107%	86%	100%	91%	102%	98%	105%	71%	97%	84%	78%	51%	100%	88%	101%	103%	89%	96%	86%
N#C/C(=C(\N)Sc1ccc(N)cc1)c1ccccc1C(F)(F)F	83%	97%	97%	91%	85%	105%	93%	83%	103%	110%	74%	65%	67%	95%	114%	104%	90%	70%	69%	83%
N#Cc1cnc2cnc(NCc3cccnc3)cc2c1Nc1ccc(F)c(Cl)c1	80%		76%	42%	27%			68%	20%	14%	7%		1%		75%			51%	96%	93%
C[C@@H](N)[C@H]1CC[C@H](C(=O)Nc2ccncc2)CC1	86%	113%	108%		89%	97%	96%					99%	100%	113%	109%	102%	105%			59%

SMILES	residual activity [1]	residual activity [2]	residual activity [3]	residual activity [4]	residual activity [5]	residual activity [6]	residual activity [7]	residual activity [8]	residual activity [9]	residual activity [10]	residual activity [11]	residual activity [12]	residual activity [13]	residual activity [14]	residual activity [15]	residual activity [16]	residual activity [17]	residual activity [18]	residual activity [19]	residual activity [20]
Cn1nc2c3c(cccc31)C(=O)c1ccccc1-2	9%	84%	45%	86%	80%	102%	84%		93%	106%	86%	89%	50%	83%	96%		97%	77%	73%	68%
Nc1cccc(-c2cc3c(Oc4cccc(O)c4)ncnc3[nH]2)c1	57%	5%	2%	14%	4%	67%	11%	3%	7%	4%	0%	2%	-1%			120%	83%	71%	34%	9%
O=C1Nc2ccc(Br)cc2/C1=C\c1cc2c([nH]1)CCCC2		12%	4%			97%	99%					21%	22%			104%	106%	108%	74%	76%
CO[C@H]1[C@@H](OC)C[C@H](C)[C@@H](OC)C2=CC(=O)C=C(NC(=O)/C(C)=C/C=C/[C@H](OC)[C@@H](OC(N)=O)/C(C)=C/[C@@H]1C)C2=O	110%	97%	87%	109%	90%	97%	90%	142%	86%	93%	85%	85%	57%	88%	89%	105%	97%	101%	100%	
c1ccc(-c2n[nH]c3c2oc2ccccc23)cc1	32%	5%	3%	88%	64%							68%	30%	86%	80%				92%	70%
CO[C@@H]1[C@H](N(C)C(=O)c2ccccc2)C[C@H]2O[C@]1(C)n1c3ccccc3c3c4c(c5c6ccccc6n2c5c31)C(=O)NC4	27%	3%	2%	22%	4%	95%	93%	13%	5%	5%	6%	6%	2%	75%		101%	98%	75%	21%	9%
O=C1NC(=O)/C(=C/c2ccc3c(c2)OC(F)(F)O3)S1	83%	105%	97%	110%	88%	102%	94%	125%	128%	87%	91%	100%	65%	90%	77%	104%	107%	93%	89%	89%
N#CCCc1ccc2c(c1)-c1[nH]c3ccc([N+](=O)[O-])cc3c1CC(=O)N2	43%	30%	13%					14%	13%	24%	23%	5%	0%	58%	34%		51%	57%	57%	58%
CN(C)c1ccc(/C=C2\C(=O)Nc3ccccc32)cc1	106%	4%	3%	108%	89%	94%	102%	129%	55%	83%	71%	86%	63%	91%	69%	107%	100%	121%	100%	77%
CC(C)n1cnc2c(NCc3ccccc3)nc(NCCCO)nc21	58%	98%	93%	92%	88%	105%	101%	89%	70%	87%	86%	53%	38%	87%	92%	100%	90%	72%	102%	96%
Oc1ccc(Nc2nc(-c3ccc(Cl)cc3)cs2)cc1	115%	104%	92%	102%	102%	108%		93%	103%	98%	79%	84%	56%	96%	81%	114%	107%	108%	109%	107%
O=C1NC(=O)c2cc(Nc3ccc(F)cc3)c(Nc3ccc(F)cc3)cc21		99%	61%	100%	91%	102%	93%	103%	26%	77%	44%	35%	7%	79%	57%	103%	99%	90%	89%	32%
Cc1ccc(NC2=CC(=O)c3sc(C)nc3C2=O)cc1	82%	97%	89%	84%	82%	98%	98%	86%	80%	92%	98%	80%	71%	102%	120%	108%	106%	85%	113%	105%
CC(=O)c1ccc(N2CCOCC2)cc1O	85%	106%	91%	104%	83%	97%						105%	98%	91%	89%			100%	102%	90%
O=C1Nc2cc(Br)ccc2/C1=C1/Nc2ccccc2/C1=N\O	16%	3%	2%	33%	49%	99%	81%	2%	10%	1%	19%	4%	1%	102%	80%	108%	106%	96%	72%	69%
CN(C)CCCn1cc(C2=C(c3c[nH]c4ccccc34)C(=O)NC2=O)c2ccccc21	101%	61%	14%	117%	73%	105%	102%	109%	49%	80%	43%	79%	22%					108%	33%	15%
Cc1cc2ncc(-c3ccccc3)nc2cc1C	70%	92%	79%	109%	93%	108%	99%		97%	91%	101%	74%	75%	87%	86%	100%	100%		89%	93%
